Sampled rows, rich in hits. Any-hit rate of the full collection: about 1.2%.
Mito fusion act: mitochondrial division inhibition or fusion activation; 320,000 tested, 0.23% active; AID 485298; Potency, µM (doses to about 46.1 µM), actives largely listed as activators; S. cerevisiae fusion-defective mutant growth rescue, CellTiterGlo 48 h; also: nearly all actives have a fitted effect of over 45% in size
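Read-out: ATP-based luminescence (CellTiterGlo, 10 min ambient) reporting growth of fusion-defective ts yeast after 48 hours at 37C on glycerol/ethanol YPEG medium in the presence of compound.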
BRCA1 expr act: increases BRCA1 expression. MCF7-BRCA1-FFLuc reporter, luminescence, 48 h; response scale: scaled: vehicle 0%, 10 µM genistein 100%. Potency, µM (titrated, usually from 46.1 µM), actives largely listed as activators. 380,000 tested, 1.1% active; also: nearly all actives have a fitted effect of over 80% in size
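Cells: MCF7-BRCA1-FFLuc, 2000/well. Exposure: 48 h, 37 °C, 5% CO2. Read: luminescence, 15 min post-substrate. Controls: genistein 10 microM (maximal activation), DMSO (neutral).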
ERG Ets-DNA blk: ERG Ets/DNA interaction inhibition; P11308; fluorescence polarization, His-ERG Ets domain / labelled DNA; Potency, µM (titrated, usually from 76.9 µM), most hits filed as inhibitors; 370,000 tested, 0.028% active; AID 624246; active = well fitted inhibition curve with a large enough effect in the polarisation, with a control signal flat; inconclusive = small, poorly fitted or top-dose-only effect, or effect the other way, or a change in a side signal; inactive = no such curve, though single readings can be large or run the other way; the % refers to the polarisation;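 also: polarization taken with two DNA probes labelled with fluorescein and Texas red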
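His-tagged ERG Ets domain (1 uM in the protein solution; 300mM KCl, 50mM Tris-HCl, 1mM EDTA, 1mM DTT, pH 7.5) received compound, then a probe mix of 5 nM fluorescein-DNA and 100nM Texas-615-DNA. Fluorescence polarization was read for both dyes.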
B2AR arrestin: beta2AR (human) beta-arrestin recruitment activity | beta-arrestin recruitment to beta2AR, cell-based reporter | Potency, µM (series often up to 46.1 µM), most hits filed as activators | 330,000 tested, 0.02% active; also: nearly all actives have a fitted effect of over 65% in size
Target sequence (P07550 whole entry, looked up): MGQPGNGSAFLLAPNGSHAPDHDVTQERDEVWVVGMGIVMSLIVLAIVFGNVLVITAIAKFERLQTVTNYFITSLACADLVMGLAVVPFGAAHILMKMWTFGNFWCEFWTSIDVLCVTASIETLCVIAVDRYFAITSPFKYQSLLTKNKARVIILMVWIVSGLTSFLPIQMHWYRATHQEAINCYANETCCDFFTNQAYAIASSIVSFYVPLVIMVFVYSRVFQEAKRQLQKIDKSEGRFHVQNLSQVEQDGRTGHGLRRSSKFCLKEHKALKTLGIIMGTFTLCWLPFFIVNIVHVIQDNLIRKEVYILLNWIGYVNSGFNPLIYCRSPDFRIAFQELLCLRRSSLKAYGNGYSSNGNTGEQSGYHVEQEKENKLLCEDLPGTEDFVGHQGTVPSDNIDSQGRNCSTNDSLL
Of the large screens only hits and unclear results are named; the others gave an inactive call; ! = a repeat was not active. Unless noted, calls follow the shape of the dose curve; as a rule, active = well fitted curve in the direction sought with a large enough effect; inconclusive = small, poorly fitted or top-dose-only effect, or another doubt; inactive = no such curve, though single readings can be large; an effect the other way counts as inactive or inconclusive.

Cc1cccc(N/C=C/c2onc(C)c2[N+](=O)[O-])c1	BRCA1 expr act 2.51µM (no result: B2AR arrestin)
CC(C)OCCCN1C(=O)c2[nH]nc(-c3ccccc3O)c2C1c1ccccc1F (stereo not drawn)	none (no result: Mito fusion act, BRCA1 expr act, B2AR arrestin)
O=C(Nc1cc(Br)ccc1O)c1cc(-c2ccco2)on1	none
CCOCC(=O)Nc1nc2ccc(OCC)cc2s1	BRCA1 expr act inconclusive
COc1ccc(C)cc1NC(=O)CN1CCCN(S(=O)(=O)c2ccc(Br)cc2)CC1	Mito fusion act 14µM
Cc1ccnc(N(C(=O)Nc2ccccc2)C2=NCC(C)(C)S2)c1	BRCA1 expr act 3.2µM
Cc1nc2c(ccc3nc(NC(=O)Cc4ccccc4)sc32)s1	Mito fusion act 11.2µM
Cc1ccc(C)c(CSc2nc3ccncc3n2CC(=O)Nc2ccc(N(C)C)cc2)c1	none (no result: Mito fusion act, B2AR arrestin)
CCc1cccc(N2C(=O)CSC23C(=O)N(Cc2ccccc2F)c2ccccc23)c1 (stereo not drawn)	none (no result: Mito fusion act, B2AR arrestin)
CC(=O)Nc1ccc2c(c1)nc(CCN1CCC(C)CC1)n2C	none
Nc1ccccc1SCc1csc(-c2ccc(Cl)cc2)n1	none
CCC12CN3CC(CC)(CN(C1)C3c1cc(Br)ccc1OC)C2=O (stereo not drawn)	none (no result: Mito fusion act, BRCA1 expr act, B2AR arrestin)
O=C(CC1CCCC1)Nc1nc2ccccc2[nH]1	BRCA1 expr act 3.16µM
c1cncc(-c2noc(C34CC5CC(CC(C5)C3)C4)n2)c1	BRCA1 expr act 13µM
CCN(CC)S(=O)(=O)c1ccc2c(c1)N(CC(=O)N1CCN(c3ccccc3F)CC1)C(=O)CO2	none (no result: Mito fusion act, B2AR arrestin)
CC1CCCCN1C(=O)CSc1nnc(-c2ccccc2F)o1 (stereo not drawn)	BRCA1 expr act 3.16µM
CCC1CCCCN1C(=O)CSc1nnc(-c2cccs2)o1 (stereo not drawn)	BRCA1 expr act 8.91µM
CCOC(=O)NC(=O)/C(C#N)=C\Nc1sccc1C(=O)OC	none
Cc1oc2cc3oc(=O)c(CCC(=O)NC4CC4)c(C)c3cc2c1C	BRCA1 expr act 6.3µM
O=C(O)c1ccc(CSc2ncn[nH]2)cc1	none (no result: ERG Ets-DNA blk)
Nc1ccc2c(c1)C(=O)N(c1ccc3ccccc3c1)C2=O	BRCA1 expr act 11.2µM (no result: Mito fusion act, ERG Ets-DNA blk, B2AR arrestin)
COc1ccc(OCC(=O)Nc2nc3ccccc3[nH]2)cc1	BRCA1 expr act 10µM
CCn1c(CSc2ncn[nH]2)nc2cc(C(=O)O)ccc21	ERG Ets-DNA blk 35µM
CC(=O)Nc1ccc(S(=O)(=O)NCc2ccc3c(c2)cc(C)n3C)cc1	ERG Ets-DNA blk 14µM
CCN(CC)c1cc2c(cc1F)c(=O)c(S(=O)(=O)c1cc(C)ccc1C)cn2Cc1ccccc1	none (no result: Mito fusion act, BRCA1 expr act, B2AR arrestin)
Cn1c2ccccc2c(=O)c2c(=O)n(-c3ccc(F)cc3)c(-c3cccs3)nc21	none
O=C(Nc1nc(-c2ccco2)c(-c2ccco2)s1)c1ccc(F)cc1F	none
Cc1ccc(C(=O)Nc2ccc3c(c2)nc(CCNC(=O)c2ccco2)n3C)cc1	BRCA1 expr act 7.08µM
O=C(/C=C/c1ccc(O)cc1)c1ccc(O)cc1O	Mito fusion act 16.4µM!
CN1CCN(CCc2nc3cc(NC(=O)c4ccco4)ccc3n2C)CC1	none
Cc1ccc(N(C(=O)Nc2ccccc2)C2=NCC(C)S2)cc1 (stereo not drawn)	none
COC(=O)CSc1nc2cc(OC)ccc2cc1C#N	BRCA1 expr act inconclusive
O=C(OCCF)N1CCN(/[N+]([O-])=N/Oc2ccc([N+](=O)[O-])cc2[N+](=O)[O-])CC1	none (no result: Mito fusion act, ERG Ets-DNA blk, B2AR arrestin)
COc1cc(O)cc(/C=C/c2ccccc2)c1	BRCA1 expr act inconclusive (no result: Mito fusion act, B2AR arrestin)
COc1ccc2nc(NC(=O)c3cc(C)oc3C)sc2c1	BRCA1 expr act 5.01µM
O=C(NC1CCCCCC1)c1cc2ccccc2oc1=O	none
Cc1cccc(C)c1NC(=O)CNC(=O)Cc1c[nH]c2ccccc12	none
Cc1cccc2cc(CN(Cc3nnnn3C3CCCCC3)C3CCCC3)c3nnnn3c12	Mito fusion act 11.2µM
COc1ccc(NC(=O)c2sccc2C)cn1	BRCA1 expr act 7.94µM
Nc1c(C(=O)c2ccccc2)oc2ccccc12	none
Fc1cccc2sc(Nc3nc4cc5c(cc4s3)OCCO5)nc12	Mito fusion act 11µM
O=C(CN1CCN(S(=O)(=O)c2ccc(F)cc2)CC1)Nc1cc(C(F)(F)F)ccc1Cl	none
C/C(=N\NC(=S)NCc1ccccc1)c1ccccc1	BRCA1 expr act inconclusive
Oc1ccc(/C=C/c2cc(O)cc(O)c2)cc1	BRCA1 expr act 12.6µM
S=C(Nc1ccccc1Cl)N(Cc1ccccc1)Cc1ccccn1	Mito fusion act 18µM, B2AR arrestin inconclusive
COc1ccc2c(c1)CCc1sc(NC(=O)c3ccco3)nc1-2	BRCA1 expr act 10µM
Cc1cccc(C)c1NC(=O)c1c[nH]c2ccccc12	BRCA1 expr act 3.5µM
Cc1cccc(NC(=S)NCc2ccc3c(c2)cc(C)n3C)c1C	ERG Ets-DNA blk 28µM
O=S(=O)(c1ccc(C(F)(F)F)cc1)N1CCN(c2nc(-c3ccccc3)nc3ccccc23)CC1	none (no result: Mito fusion act, ERG Ets-DNA blk, B2AR arrestin)
Cn1c(SCC(=O)C(C)(C)C)nnc1-c1ccncc1	none
Cc1cn(CCC(=O)Nc2ccc(N3CCOCC3)cc2)c2ccccc12	BRCA1 expr act 10µM
CCOc1ccc(CCNCc2c(C(=O)O)n(Cc3ccc(C)cc3)c3cc(OC)ccc23)cc1	none (no result: Mito fusion act, BRCA1 expr act, B2AR arrestin)
O=S(=O)(c1ccccc1C(F)(F)F)N1CCN(c2nc(-c3ccccc3)nc3ccccc23)CC1	none (no result: Mito fusion act, ERG Ets-DNA blk, B2AR arrestin)
COc1ccc2nc(NC(=S)NC(=O)c3ccco3)sc2c1	BRCA1 expr act 5.01µM
CCN=C1NN=C(c2ccc(C)cc2)CS1	BRCA1 expr act 2.24µM (no result: ERG Ets-DNA blk)
CCc1ccc(NC(=O)CCCc2nnc3n(CC(C)C)c(=O)c4sccc4n23)cc1	none (no result: Mito fusion act, BRCA1 expr act, B2AR arrestin)
Cc1cccc(NC(=O)c2cn(-c3ccccc3)nc2-c2ccccc2)c1C	none (no result: Mito fusion act, BRCA1 expr act, B2AR arrestin)

Assay outcomes as filed in PubChem.
